An excerpt weighted towards active compounds, which were near 2.3% of everything screened.
AMA1 RON2 block – AMA1-RON2 (P. falciparum) interaction inhibition; hit rate 0.2% among 360,000; Potency, µM (doses to about 58.2 µM), for inactives: at the top dose activity change, negative = inhibition, most hits filed as inhibitors; AlphaScreen AMA1-biotinylated RON2 peptide binding;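 also: potency is read from the fitted curve at half-maximal effect; 0% = vehicle wells and -100% = peptide control; nearly all actives have a fitted effect of over 45% in size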
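AMA1 (3D7) with his tag at 25 nM final met compounds first, then biotinylated RON2 peptide at 25 nM; detection used donor plus acceptor beads, 10 µg/mL apiece, read by AlphaScreen after 30 min at room temperature.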
AmpC detergent – blocks E. coli AmpC beta-lactamase in detergent assay; P00811; AmpC hydrolysis of nitrocefin, absorbance 480 nm, 0.01% Triton; Potency, µM (series often up to 114 µM), inactives show top-dose activity change, negative = inhibition, hits mostly inhibitors; hit rate 0.041% among 370,000; AID 485294;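 also: potency is read from the fitted curve at half-maximal effect; 0% = no-compound wells and -100% = no-enzyme wells; nearly all actives have a fitted effect of over 25% in size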
Target sequence (P00811 whole entry, looked up): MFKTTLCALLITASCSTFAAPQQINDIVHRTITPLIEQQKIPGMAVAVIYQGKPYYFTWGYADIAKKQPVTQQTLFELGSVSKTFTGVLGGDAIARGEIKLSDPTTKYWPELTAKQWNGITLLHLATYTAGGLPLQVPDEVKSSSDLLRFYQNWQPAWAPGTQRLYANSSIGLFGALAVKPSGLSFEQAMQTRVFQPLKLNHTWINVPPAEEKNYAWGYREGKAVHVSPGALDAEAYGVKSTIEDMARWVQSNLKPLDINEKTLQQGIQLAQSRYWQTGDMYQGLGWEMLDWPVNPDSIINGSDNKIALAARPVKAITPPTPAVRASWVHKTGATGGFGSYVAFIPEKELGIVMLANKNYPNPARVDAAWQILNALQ
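AmpC (5.3 nM in the dispensed reagent) in 20 mM phosphate pH 7.0 with 0.01% (detergent screen) or 0.0001% Triton X-100 was preincubated with compounds for 15 min at room temperature. Nitrocefin was then added from an 800 uM solution, and hydrolysis was followed at 480 nm.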
AmpC no deterg – AmpC beta-lactamase inhibition without detergent | P00811 | AmpC nitrocefin hydrolysis, absorbance 480 nm, 0.0001% Triton | Potency, µM (titrated, usually from 57.1 µM), without a hit: at the highest dose activity change, negative = inhibition, hits mostly inhibitors | hit rate 0.52% among 330,000;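 also: potency is read from the fitted curve at half-maximal effect; plate controls were no compound for no effect and no enzyme for full effect; nearly all actives have a fitted effect of over 20% in size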
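AmpC (5.3 nM in the dispensed reagent) in 20 mM phosphate pH 7.0 with 0.01% (detergent screen) or 0.0001% Triton X-100 was preincubated with compounds for 15 min at room temperature. Nitrocefin was then added from an 800 uM solution, and hydrolysis was followed at 480 nm.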
Lassa entry inh – inhibitors of Lassa virus binding or cell entry. Lassa virus pseudotype entry inhibition, cell reporter. Potency, µM (titrated, usually from 37.9 µM), without a hit: at the highest dose activity change, negative = inhibition, usual class: inhibitors. hit rate 1.2% among 300,000. AID 540256; calls by dose curve; tested in HEK293 cells; also: potency is read from the fitted curve at half-maximal effect; % is scaled to controls: 0 for no effect and ±100 for the full control effect; nearly all actives have a fitted effect of over 50% in size
MARV entry inh – inhibitors of Marburg virus binding or cell entry; Marburg virus pseudotyped entry inhibition, cell reporter; hit rate 1.8% among 300,000; Potency, µM (top dose mostly 37.8 µM), inactives show at the top dose activity change, negative = inhibition, hits mostly inhibitors; calls by dose curve; tested in HEK293 cells; also: potency is read from the fitted curve at half-maximal effect; % is scaled to controls: 0 for no effect and ±100 for the full control effect
HeLa G2M arrest – causes HeLa cells to arrest in G2/M phase | shares compounds with MARV entry inh | HeLa cell cycle G2/M arrest, Hoechst DNA content imaging | Potency, µM, usual class: inhibitors | hit rate 60% among 25 | AID 2441
WI-38 tox – toxic to WI-38 fibroblasts in PNC inhibitor counter-screen; WI-38 normal lung fibroblasts, ATPLite luminescence ATP viability, 24 h; Potency, µM (top dose mostly 46.1 µM), inactives show at the top dose activity change, negative = cytotoxicity, hits mostly inhibitors; AID 2729; 120 tested, under 10 active; shares compounds with MARV entry inh
PNC inh conf – confirmation of perinucleolar compartment assembly inhibitors; shares compounds with MARV entry inh; PC3M PTB-GFP, PNC prevalence imaging, 16 h; Potency, µM (series often up to 46.1 µM), without a hit: at the top dose activity, negative = PNC inhibition, most hits filed as inhibitors; hit rate 50% among 120; AID 2730
PC3M caspase – PC3M caspase 3/7 activation by PNC inhibitor hits. activity change, positive = activation, % at 46.1 µM. 120 tested, under 10 active. AID 2731. PC3M-GFP caspase 3/7 activation, luminescence, 24 h. shares compounds with MARV entry inh
Numbers without * were called inactive; ? = inconclusive; . = no result shown; ! = a repeat was not active; [ ] = remark or other dose. Unless noted, calls follow the shape of the dose curve; as a rule, active = well fitted curve in the direction sought with a large enough effect; inconclusive = small, poorly fitted or top-dose-only effect, or another doubt; inactive = no such curve, though single readings can be large; an effect the other way counts as inactive or inconclusive.

SMILES	AMA1 RON2 block	AmpC detergent	AmpC no deterg	Lassa entry inh	MARV entry inh	WI-38 tox	PNC inh conf	PC3M caspase	others
C/C(=N/OCO/N=C(/C)c1ccc(F)cc1)c1ccc(F)cc1	-6.0%	-2.9%	-17.4%	3.16µM*	?	20.2%	22.4µM*	1.4
Cc1ccc(C(c2sc3nc(-c4ccco4)nn3c2O)N2CCC3(CC2)OCCO3)cc1 (stereo not given)	.	0.7%	.	7.3%[46.1 µM]	.	.	.	.
C=C(C)[C@H]1Cc2c(ccc3c2O[C@@H]2COc4cc(OC)c(OC)cc4[C@@H]2C3=O)O1	.	.	.	2.31µM*	0.58µM*	.	.	.	HeLa G2M arrest=0.631*
CCOC(=O)c1ccc(NC(=O)c2nn(C)c3c2COc2ccccc2-3)cc1	.	13.1%	.	?	?	.	.	.
CCOC(=O)NC1(Nc2ccc(C)cc2)Oc2ccccc2O1	-6.9%	?	-7.6%	?	-11.9%	7.6%	-18.4%	-6.5
O=C1c2ccccc2C(Nc2ccc3c(c2)OCO3)N1Cc1ccc2c(c1)OCO2 (stereo not given)	-21.4%	4.4%	-26.3%	6.3%	4.1%	.	.	.
Cc1cc(C)c2c(=O)n(CC(=O)NC3CCCC3)sc2n1	-9.4%	?	-27.8%	.	.	.	.	.
COc1ccc(C=CNC(=O)c2ccc(OC)cc2)cc1	.	.	.	.	17.8%[14.2 µM]	.	.	.
CCCn1c2ccccc2c2nnc(SC(CC)C(=O)Nc3sc4c(c3C#N)CCCC4)nc21 (stereo not given)	-19.0%	-0.2%	-30.8%	-0.4%	?	.	.	.
CCC(Sc1nnc2c3ccccc3n(CC)c2n1)C(=O)Nc1nnc(C(C)C)s1 (stereo not given)	.	20.6%	.	5.3%[46.1 µM]	4.0%[46.1 µM]	.	.	.
Cc1ccc(NC(=S)NCCc2ccc(S(N)(=O)=O)cc2)cc1C	0.3%	0.5%	-12.0%	-0.5%	-14.2%	-4.6%	32.5%	-4.4
O=C(Nc1cccc(C(F)(F)F)c1)N1CCC(CN2CCCCCC2)CC1	.	13.6%	.	4.0%[46.1 µM]	.	.	.	.
CCC(=O)Nc1nc(C)c(-c2csc(Nc3ccc(C(=O)O)cc3)n2)s1	-2.3%	1.0%	-24.8%	-15.7%[46.1 µM]	7.9%[46.1 µM]	.	.	.
CCCN1CCCc2cc(CN(CCCN3CCOCC3)C(=O)Nc3ccc(Cl)c(Cl)c3)ccc21	.	10.4%	.	?	.	.	.	.
Cc1ccc(C)c(N2C(=O)N(C)c3ccccc3S2(=O)=O)c1	.	4.6%	.	6.6%[46.1 µM]	.	.	.	.
COc1cccc(C(=O)N2c3nc(-c4ccco4)nn3C3(CCCCC3)[C@@H]3CCCC[C@@H]32)c1	.	5.0%	.	6.0%[46.1 µM]	-6.8%[46.1 µM]	.	.	.
CC(=O)c1c(C)cc(C)c(CSc2nc(C)cc(=O)[nH]2)c1C	-2.3%	-6.7%	20.0%	-14.2%	?	0.1%	?	-4.0
COc1cccc(/C=N/NC(=O)c2cc3c(OC)c(OC)ccc3[nH]2)c1OC	-19.2%	0.1%	-30.4%	?	?	-15.6%	?	-8.6
O=C(Nc1cccc(S(=O)(=O)N2CCCCCC2)c1)c1ccc2c(c1)OCO2	-6.7%	-6.4%	-32.1%	?	?	-14.0%	-29.9%	-8.2
CCN(CC)C(=O)N1c2ccccc2C=Cc2ccccc21	9.0%	-8.5%	-3.1%	0.631µM*	1.12µM*	17.9%	5.01µM*	-1.7
CCC1(O)CC2CN(CCc3c([nH]c4ccccc34)[C@@](C(=O)OC)(c3cc4c(cc3OC)N(C=O)C3[C@]45CCN4CC=C[C@@](CC)([C@@H](OC(C)=O)[C@]3(O)C(=O)OC)[C@H]45)C2)C1 (stereo not given in full)	.	.	.	.	12.6µM*!	.	.	.	HeLa G2M arrest=?
O=C1OC(c2cccc(Cl)c2)N=C2C1C=NN2c1ccccc1 (stereo not given)	.	.	.	.	2.4%	.	.	.
CN(C)c1ccc(CNC(=O)c2ccccc2NC(=O)c2nsc3ccccc23)cc1	.	23.5%	.	-2.4%[46.1 µM]	.	.	.	.
Cc1ccc(Cl)cc1N1CCN(CCCNc2ncnc3onc(-c4ccc(F)cc4)c23)CC1	.	-0.4%	.	-25.8%[46.1 µM]	.	.	.	.
O=C(N=Nc1c(O)[nH]c2ccccc12)Nc1ccccc1	-15.5%	.	.	?	?	.	.	.
SMILES	AMA1 RON2 block	AmpC detergent	AmpC no deterg	Lassa entry inh	MARV entry inh	WI-38 tox	PNC inh conf	PC3M caspase	others
COc1cc(/C=N/NC(=O)c2ccc(CSc3nc4ccccc4[nH]3)cc2)cc(OC)c1OC	-3.9%	-2.9%	47.6%	?	?	5.4%	-10.8%	-15.7
CCOC(=O)C1=C2C=C(OCC)C=CC2OC1c1ccccc1 (stereo not given)	.	.	.	.	-25.2%[46.1 µM]	.	.	.
Cc1cc(C)c(S(=O)(=O)/N=C2/C=C(Sc3ncn[nH]3)C(=O)c3ccccc32)cc1C	-26.1%	-8.9%	-56.8%	12.6µM*	1.58µM*	-6.7%	6.31µM*	-7.0
CSc1nc(-c2ccc(C)cc2)nc(C(Cl)Cl)n1	0.3%	-2.6%	-6.6%	?	?	-13.4%	12.6µM*	?
Cc1cccc(C)c1Nc1c(-c2ccc(N3CCOCC3)cc2)nc2ncccn12	-2.0%	?	172.6%	-20.4%[46.1 µM]	-6.3%[46.1 µM]	-18.0%	-3.1%	-3.4
CC(C)CNC(=O)CSc1nnc(-c2cccc(S(=O)(=O)N3CCCCC3)c2)o1	8.5%	-1.8%	-15.4%	-7.3%	-5.3%[46.1 µM]	-8.6%	-22.1%	-6.6
CCn1c(=O)cc(SCC(=O)NCc2ccc(F)cc2Cl)c2ccccc21	.	18.7%	.	-6.2%[46.1 µM]	-14.8%[46.1 µM]	.	.	.
C=CCCN1C(=O)NC(c2ccccc2)C(C(=O)OC)=C1C (stereo not given)	.	.	.	.	-16.3%[14.2 µM]	.	.	.
Oc1ccc(-c2nc(-c3ccc(F)cc3)c(-c3ccncc3)[nH]2)cc1	-1.0%	?	-31.2%	?	5.01µM*	.	.	.	HeLa G2M arrest=?
COc1ccccc1NC1=C(N2CCCCC2)C(=O)c2ccccc2C1=O	?	-0.7%	-23.8%	?	?	-20.9%	11.2µM*	?
CCOC(=O)c1cccc(NC(=O)c2cc3ccccn3n2)c1	.	0.2%	.	?	.	.	.	.
Cc1sc2nc(C3CC3)nc(SCC(=O)N3c4ccccc4CC3C)c2c1C (stereo not given)	10.4%	-8.0%	-22.9%	1.83µM*	4.11µM*	-0.6%	7.08µM*	-1.3
CN(C)c1ccc(N=Nc2ccccc2C(=O)OCC(=O)NC2CCCC2)cc1	7.94µM*	-4.0%	33.8%	?	?	?	?	-13.4

Assay outcomes deposited in PubChem BioAssay by National Center for Advancing Translational Sciences (NCATS).
